For orientation: AC50 means the concentration giving half of the maximal activity seen.

Structures are written as SMILES. Values joined by “and” are separate entries in the source; they are usually repeats but may differ in a detail not shown here. Equal values may be shown once. Records with an inconclusive call do not appear. Active and inactive are the calls of the source. How the source made its calls, unless noted: active means hit-call score of the fitted dose curve at least 0.9, where 1 is the maximum; inconclusive means response in the unintended direction; inactive means score below 0.9.

Nucleoli Translocation, AR (gene 367), sequence (P10275 whole entry, looked up): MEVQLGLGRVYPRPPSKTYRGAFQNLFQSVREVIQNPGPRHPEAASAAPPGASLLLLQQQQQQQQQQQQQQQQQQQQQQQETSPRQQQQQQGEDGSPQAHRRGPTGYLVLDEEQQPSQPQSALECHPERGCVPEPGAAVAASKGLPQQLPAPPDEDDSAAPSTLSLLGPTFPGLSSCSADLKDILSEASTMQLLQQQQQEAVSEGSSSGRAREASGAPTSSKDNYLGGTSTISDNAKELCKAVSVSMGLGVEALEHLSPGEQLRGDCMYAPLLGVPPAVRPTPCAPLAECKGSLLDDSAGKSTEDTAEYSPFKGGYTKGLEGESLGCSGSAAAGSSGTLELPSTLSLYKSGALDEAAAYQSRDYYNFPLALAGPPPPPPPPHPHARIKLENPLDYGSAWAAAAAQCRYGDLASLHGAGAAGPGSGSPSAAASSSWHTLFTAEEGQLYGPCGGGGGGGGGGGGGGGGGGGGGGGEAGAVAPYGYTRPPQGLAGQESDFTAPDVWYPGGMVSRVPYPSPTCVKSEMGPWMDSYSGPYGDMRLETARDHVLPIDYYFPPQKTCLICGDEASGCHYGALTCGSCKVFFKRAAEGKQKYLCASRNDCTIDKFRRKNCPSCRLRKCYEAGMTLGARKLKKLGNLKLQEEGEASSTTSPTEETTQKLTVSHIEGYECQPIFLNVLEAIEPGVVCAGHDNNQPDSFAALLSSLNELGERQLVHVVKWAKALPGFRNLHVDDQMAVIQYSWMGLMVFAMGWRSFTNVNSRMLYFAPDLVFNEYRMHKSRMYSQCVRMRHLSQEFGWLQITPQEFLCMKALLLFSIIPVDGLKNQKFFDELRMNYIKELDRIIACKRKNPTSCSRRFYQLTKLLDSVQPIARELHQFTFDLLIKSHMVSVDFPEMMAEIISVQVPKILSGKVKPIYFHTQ

The first test has as its system DIO1 (gene 1733). In words: CCTE_GLTED_hDIO1: CCTE's human Deiodinase 1 (DIO1) Inhibition Assay, Great Lakes Toxicology and Ecology Division (GLTED) Lab (AID 2283987).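 Further: isolated human DIO1 enzyme in a cell-free setup rather than cells; enzyme activity read as free iodide liberated from substrate via Sandell-Kolthoff colorimetry.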
Conditions: not given
The gist of the method:
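Steps: human DIO1 enzyme plus test chemical, 3 h incubation; free iodide then quantified in a second Sandell-Kolthoff step by absorbance. DMSO served as negative control and baseline.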
Consider `CC/C(=C(\c1ccccc1)c1ccc(OCCN(C)C)cc1)c1ccccc1`, for which the AC50 was 56.9 µM (active) and 72.6 µM (active).
On the same count and under the same terms, the figure for `O=C(O)C1=NN(c2ccc(S(=O)(=O)O)cc2)C(=O)C1` is 57.6 µM (active); for `CC(C)(C)c1ccc(S)cc1` it is 16.3 µM (active).
The same measure, in the same setting: the figure for `CCCCCCCCOC(=O)c1ccc(O)cc1` is 86.4 µM (active).

The next test concerns the target Nucleoli Translocation, AR (gene 367) (UniProt P10275). In words: UPITT_HCI_U2OS_AR_TIF2_Nucleoli_Antagonist: University of Pittsburgh U2OS Androgen Receptor-Transcriptional Intermediary Factor 2 (AR-TIF2) Antagonism High Content Imaging Assay for Nucleoli Translocation (AID 2283997).
Conditions: not given
The gist of the method: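 U2OS cells co-expressing red-fluorescent-tagged human AR and green-fluorescent-tagged TIF2, imaged by high-content microscopy for nucleolar red fluorescence. Antagonist mode against DHT; primary screen at 20 uM final (0.2% DMSO).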
`CCCCCCCCCCOC(=O)c1ccccc1C(=O)OCCCCCCCC`: the molecule was called inactive.
Same read-out and setting: the entry for `CCOc1ccc(NC(C)=O)cc1` is “inactive”.
On to `CC1COC(=O)O1` (stereo not given), for which the result was inactive.
Still for that read-out and setting: the entry for `CC(=O)N(C)C` is “inactive”.
In the case of `CCCCCCOc1ccc(O)cc1`, the AC50 is 50 µM (active).
For `CC(CCO)CC(C)(C)C` (stereo not given), the molecule was classed as inactive.
On the same count and under the same terms, the entry for `OC[C@H]1O[C@@H](O[C@H]2[C@H](O)[C@@H](O)[C@H](O)O[C@@H]2CO)[C@H](O)[C@@H](O)[C@H]1O` is “inactive”; for `COC(=O)c1cccc(C(=O)OC)c1` it is “inactive”; for `CCO[Si](CC)(OCC)OCC` it is “inactive”.
As for `COc1cc(OC)c2ccc(=O)oc2c1`, the outcome was inactive.
On the same count and under the same terms, the entry for `FC(F)(F)c1ccc(Cl)c(Cl)c1` is “inactive”; for `CCC(C)(C)C1CCC(=O)CC1` it is “inactive”.
The same measure, in the same setting: the entry for `CC(C)(C)c1cccc(O)c1` is “inactive”.
For `c1ccc2c(c1)-c1ccc3ccc4cccc5cc-2c1c3c45`, the AC50 is 15.4 µM (active).

Another test has the same target. In words: UPITT_HCI_U2OS_AR_TIF2_Nucleoli_Agonist: University of Pittsburgh U2OS Androgen Receptor-Transcriptional Intermediary Factor 2 (AR-TIF2) Agonism High Content Imaging Assay for Nucleoli Translocation (AID 2283998).
Conditions: not given
The method, boiled down:
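RFP-AR / GFP-TIF2 cells; cpds diluted in serum-free medium; single-point screen 20 uM final (0.2% DMSO), actives confirmed in triplicate; conc-response 0.195–50 uM final (0.5% DMSO). Readout: nucleolar red fluorescence, positive direction vs DMSO.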
As to `CCCCCCCCCCOC(=O)c1ccccc1C(=O)OCCCCCCCC`, the call was inactive.
On the same count and under the same terms, the entry for `CCOc1ccc(NC(C)=O)cc1` is “inactive”; for `CC1COC(=O)O1` (stereo not given) it is “inactive”.
Take `CCCCCCOc1ccc(O)cc1`: the AC50 is 27.7 µM (active).
For the molecule `CC(CCO)CC(C)(C)C` (stereo not given), the result was inactive.
Still for that read-out and setting: the entry for `CC(C)(CO)CO` is “inactive”; for `COC(=O)c1cccc(C(=O)OC)c1` it is “inactive”.
On the same count and under the same terms, the entry for `CCO[Si](CC)(OCC)OCC` is “inactive”; for `CCC(C)(C)C1CCC(=O)CC1` it is “inactive”.
In the case of `CC(C)(C)c1cccc(O)c1`, the AC50 was 30.6 µM (active).
For `c1ccc2c(c1)-c1ccc3ccc4cccc5cc-2c1c3c45`, the outcome was inactive.

For the next test, the target named is Ratio of Nucleoli Translocation and Cytoplasm, AR (gene 367) (UniProt P10275). In words: UPITT_HCI_U2OS_AR_TIF2_Nucleoli_Cytoplasm_Ratio_Antagonist: University of Pittsburgh U2OS Androgen Receptor-Transcriptional Intermediary Factor 2 (AR-TIF2) Antagonism High Content Imaging Assay for Ratio of Nucleoli Translocation and Cytoplasm (AID 2283999).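 Further: antagonists lower the DHT-driven ratio of nucleolar to cytoplasmic red signal.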
Ratio of Nucleoli Translocation and Cytoplasm, AR (gene 367), sequence (P10275 whole entry, looked up): as above
Conditions: not given
The method, boiled down:
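U2OS cells co-expressing RFP-tagged human AR and GFP-tagged TIF2, antagonist mode with DHT as baseline. Nucleolar-to-cytoplasmic red fluorescence ratio imaged by high-content microscopy; final compound 20 uM (0.2% DMSO) primary, 0.195–50 uM (0.5% DMSO) concentration-response.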
On to `CCOc1ccc(NC(C)=O)cc1`, for which the result was inactive.
On to `CCCCCCOc1ccc(O)cc1`, for which the AC50 was 90 µM (active).
`CC(CCO)CC(C)(C)C` (stereo not given): the outcome was inactive.
Still for that read-out and setting: the entry for `OC[C@H]1O[C@@H](O[C@H]2[C@H](O)[C@@H](O)[C@H](O)O[C@@H]2CO)[C@H](O)[C@@H](O)[C@H]1O` is “inactive”.
Still for that read-out and setting: the entry for `COC(=O)c1cccc(C(=O)OC)c1` is “inactive”.
The same measure, in the same setting: the entry for `CCO[Si](CC)(OCC)OCC` is “inactive”.
Regarding `COc1cc(OC)c2ccc(=O)oc2c1`, the outcome was inactive.
Still for that read-out and setting: the entry for `FC(F)(F)c1ccc(Cl)c(Cl)c1` is “inactive”; for `CCC(C)(C)C1CCC(=O)CC1` it is “inactive”; for `CC(C)(C)c1cccc(O)c1` it is “inactive”.
Same read-out and setting: the entry for `c1ccc2c(c1)-c1ccc3ccc4cccc5cc-2c1c3c45` is “inactive”.

A further test shares this target. In words: UPITT_HCI_U2OS_AR_TIF2_Nucleoli_Cytoplasm_Ratio_Agonist: University of Pittsburgh U2OS Androgen Receptor-Transcriptional Intermediary Factor 2 (AR-TIF2) Agonism High Content Imaging Assay for Ratio of Nucleoli Translocation and Cytoplasm (AID 2284000).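 Further: hits raise the red nucleolar to cytoplasm ratio above vehicle.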
Conditions: not given
The method, boiled down: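 U2OS cells expressing RFP-tagged human AR and GFP-tagged TIF2; high-content imaging ratio of nucleolar to cytoplasmic red fluorescence, fitted as gain of signal vs DMSO. Single point at 20 uM final (0.2% DMSO); concentration-response 0.195-50 uM final (0.5% DMSO).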
Consider `CCCCCCCCCCOC(=O)c1ccccc1C(=O)OCCCCCCCC`, for which the outcome was inactive.
Same read-out and setting: the entry for `CCOc1ccc(NC(C)=O)cc1` is “inactive”; for `CC1COC(=O)O1` (stereo not given) it is “inactive”.
On the same count and under the same terms, the entry for `CC(=O)N(C)C` is “inactive”.
For `CCCCCCOc1ccc(O)cc1`, the AC50 is 23.9 µM (active).
In the case of `CC(CCO)CC(C)(C)C` (stereo not given), the outcome was inactive.
In the case of `CC(C)(CO)CO`, the result was inactive.
With `CCO[Si](CC)(OCC)OCC`, the outcome was inactive.
On to `CC1=CCC(C(C)(C)O)CC1` (stereo not given), for which the result was inactive.
As to `FC(F)(F)c1ccc(Cl)c(Cl)c1`, the outcome was inactive.
Turning to `CCC(C)(C)C1CCC(=O)CC1`, the outcome was inactive.
With `CC(C)(C)c1cccc(O)c1`, the AC50 is 50 µM (active).
In the case of `c1ccc2c(c1)-c1ccc3ccc4cccc5cc-2c1c3c45`, the outcome was inactive.

Tested on in a further test: not listed separately
Put plainly: CCTE_Simmons_MITO_basal_resp_rate: CCTE's HepG2 Seahorse XF Respirometric Screening Assay at Basal Respiratory State, Simmons Lab (AID 2284001; active means hit-call score of the fitted dose curve at least 0.9, where 1 is the maximum; inactive means score below 0.9). Particulars: actives raise or lower the signal. The gist of the method:
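HepG2 oxygen consumption on Seahorse XF96 after compound injection, 7 concentrations 125 nM–100 uM final, reads every 6 min over 72 min. Triplicate biological replicates; bidirectional fit vs DMSO; fenpyroximate and 2,4-dinitrophenol controls.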
Consider `C[C@]12CC[C@@H]3c4ccc(O)cc4CC[C@H]3[C@@H]1CC[C@@H]2O`, for which the AC50 is 27.1 µM (active).
The same measure, in the same setting: the figure for `C#C[C@]1(O)CC[C@H]2[C@@H]3CCc4cc(O)ccc4[C@H]3CC[C@@]21C` is 33.4 µM (active).
In the case of `CC/C(=C(\c1ccccc1)c1ccc(OCCN(C)C)cc1)c1ccccc1`, the molecule was classed as inactive.

Tested on in a further test: not listed separately
In words: CCTE_Simmons_MITO_max_resp_rate: CCTE's HepG2 Seahorse XF Respirometric Screening Assay at Maximal Respiratory State [uncoupled], Simmons Lab (AID 2284002; active means hit-call score of the fitted dose curve at least 0.9, where 1 is the maximum; inactive means score below 0.9). Particulars: actives raise or lower the signal. The method, boiled down: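 HepG2, Seahorse XF96, maximal OCR post-FCCP. Cpd 125 nM–100 uM final (7 conc), n=3 biological. Kinetic reads every 6 min (3 min mix/3 min measure) over 72 min; fit bidirectional vs DMSO.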
For `C[C@]12CC[C@@H]3c4ccc(O)cc4CC[C@H]3[C@@H]1CC[C@@H]2O`, the molecule was called inactive.
Take `C#C[C@]1(O)CC[C@H]2[C@@H]3CCc4cc(O)ccc4[C@H]3CC[C@@]21C`: the result was inactive.
The same measure, in the same setting: the entry for `CC/C(=C(\c1ccccc1)c1ccc(OCCN(C)C)cc1)c1ccccc1` is “inactive”.

Tested on in another test: not listed separately
In words: CCTE_Simmons_MITO_inhib_resp_rate: CCTE's HepG2 Seahorse XF Respirometric Screening Assay at Inhibited Respiratory State [full ETC block], Simmons Lab (AID 2284006; active means hit-call score of the fitted dose curve at least 0.9, where 1 is the maximum; inactive means score below 0.9). Particulars: actives raise or lower the signal. The method, boiled down:
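HepG2 oxygen consumption was measured by Seahorse XF after compound, FCCP, then rotenone/antimycin A injections. Seven concentrations from 125 nM to 100 uM (final) were tested, with 6-min kinetic reads over 72 minutes. Inhibited-state OCR was fitted bidirectionally against DMSO.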
With `C[C@]12CC[C@@H]3c4ccc(O)cc4CC[C@H]3[C@@H]1CC[C@@H]2O`, the outcome was inactive.
Still for that read-out and setting: the entry for `C#C[C@]1(O)CC[C@H]2[C@@H]3CCc4cc(O)ccc4[C@H]3CC[C@@]21C` is “inactive”; for `CC/C(=C(\c1ccccc1)c1ccc(OCCN(C)C)cc1)c1ccccc1` it is “inactive”.

Tested on in the next test: not listed separately
Put plainly: CCTE_Simmons_MITO_viability: CellTiter-Glo Viability Assessment for CCTE's HepG2 Seahorse XF Respirometric Screening Assay [post-hoc], Simmons Lab (AID 2284007).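 On AC50: cells exposed to chemical for 90 min before the ATP read; actives lower ATP signal relative to DMSO baseline meaning reduced viability.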
Conditions: not given
The method, boiled down:
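HepG2 cells exposed 90 min to 7 concentrations from 125 nM to 100 uM final, then ATP measured by luciferase luminescence. Three biological replicates per concentration; DMSO vehicle; dichlone control at 10 nM–100 uM.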
In general terms: ATP-based viability assays read luminescence as a measure of living cells.
For `C[C@]12CC[C@@H]3c4ccc(O)cc4CC[C@H]3[C@@H]1CC[C@@H]2O`, the AC50 is 27 µM (active).
In the case of `C#C[C@]1(O)CC[C@H]2[C@@H]3CCc4cc(O)ccc4[C@H]3CC[C@@]21C`, the molecule was classed as inactive.
Consider `CC/C(=C(\c1ccccc1)c1ccc(OCCN(C)C)cc1)c1ccccc1`, for which the AC50 was 73.5 µM (active).
